Among the targets are RELARELA (p65 homodimer) (Homo sapiens, UniProt Q04206 1-307); p50p50 homodimer (Homo sapiens, UniProt P19838 7-356); RELB subunit;p50 subunit (Homo sapiens;Homo sapiens, UniProt Q01201;P19838 120-401;7-356).
Common to all, as to test: protein binding microarray; high values mean tight binding
Holding throughout (settings): dsDNA, one strand shown

Another assay addresses T1, p52p52 homodimer (Homo sapiens, UniProt Q00653 4-332).
T1 sequence: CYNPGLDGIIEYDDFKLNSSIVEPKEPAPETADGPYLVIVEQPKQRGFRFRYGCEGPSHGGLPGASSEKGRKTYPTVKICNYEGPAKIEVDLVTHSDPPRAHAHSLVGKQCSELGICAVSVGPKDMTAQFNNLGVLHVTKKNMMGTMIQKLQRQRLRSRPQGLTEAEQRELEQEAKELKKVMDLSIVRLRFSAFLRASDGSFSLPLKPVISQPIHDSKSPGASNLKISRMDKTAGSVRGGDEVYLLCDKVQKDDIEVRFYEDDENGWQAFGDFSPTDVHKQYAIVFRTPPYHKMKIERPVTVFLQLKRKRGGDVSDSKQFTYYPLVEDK

In assay [1] the target is RELA (p65) subunit of heterodimer;p50 subunit (Homo sapiens;Homo sapiens, UniProt Q04206;P19838 1-307;7-356).
Chain of RELA (p65) subunit of heterodimer;p50 subunit (Q04206 1-307, chain 1 of 2): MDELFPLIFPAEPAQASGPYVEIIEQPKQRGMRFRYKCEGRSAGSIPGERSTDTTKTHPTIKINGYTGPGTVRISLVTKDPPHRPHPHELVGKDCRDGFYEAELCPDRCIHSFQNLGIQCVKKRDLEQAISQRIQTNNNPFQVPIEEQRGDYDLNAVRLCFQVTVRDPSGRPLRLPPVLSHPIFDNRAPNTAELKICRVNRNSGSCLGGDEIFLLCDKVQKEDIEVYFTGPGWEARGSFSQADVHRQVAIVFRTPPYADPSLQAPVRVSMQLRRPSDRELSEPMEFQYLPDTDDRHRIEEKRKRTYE
Chain of RELA (p65) subunit of heterodimer;p50 subunit (P19838 7-356, chain 2 of 2): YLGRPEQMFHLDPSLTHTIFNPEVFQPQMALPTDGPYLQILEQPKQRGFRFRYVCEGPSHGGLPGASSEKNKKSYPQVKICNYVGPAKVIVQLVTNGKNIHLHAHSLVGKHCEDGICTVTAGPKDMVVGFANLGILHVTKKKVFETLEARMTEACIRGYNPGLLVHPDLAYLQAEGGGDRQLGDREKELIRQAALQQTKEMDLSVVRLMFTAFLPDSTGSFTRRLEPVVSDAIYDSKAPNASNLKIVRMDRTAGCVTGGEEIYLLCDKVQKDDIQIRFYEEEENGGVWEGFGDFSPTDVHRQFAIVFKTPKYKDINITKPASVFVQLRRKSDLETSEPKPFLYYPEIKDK
The target of assay [2] is RELA (p65) subunit of heterodimer;p52 subunit (Homo sapiens;Homo sapiens, UniProt Q04206;Q00653 1-307;4-332).
In another assay the target is T2, RELB subunit;p52 subunit (Homo sapiens;Homo sapiens, UniProt Q01201;Q00653 120-401;4-332).
T2 sequence 1: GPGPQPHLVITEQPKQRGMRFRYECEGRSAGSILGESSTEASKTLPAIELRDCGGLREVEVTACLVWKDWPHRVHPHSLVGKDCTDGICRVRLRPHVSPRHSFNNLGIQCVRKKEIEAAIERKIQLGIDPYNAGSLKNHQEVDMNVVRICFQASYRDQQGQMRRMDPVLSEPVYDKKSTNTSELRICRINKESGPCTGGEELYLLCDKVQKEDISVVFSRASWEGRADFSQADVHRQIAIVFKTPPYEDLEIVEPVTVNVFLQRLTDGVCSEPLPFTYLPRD
T2 sequence 2: T1 sequence

Assay [3] concerns the target C-Rel subunit;p50 subunit (Homo sapiens;Homo sapiens, UniProt Q04864;P19838 1-285;7-356).
The target in assay [4] is T3, C-Rel subunit;p52 subunit (Homo sapiens;Homo sapiens, UniProt Q04864;Q00653 1-285;4-332).
T3 sequence 1: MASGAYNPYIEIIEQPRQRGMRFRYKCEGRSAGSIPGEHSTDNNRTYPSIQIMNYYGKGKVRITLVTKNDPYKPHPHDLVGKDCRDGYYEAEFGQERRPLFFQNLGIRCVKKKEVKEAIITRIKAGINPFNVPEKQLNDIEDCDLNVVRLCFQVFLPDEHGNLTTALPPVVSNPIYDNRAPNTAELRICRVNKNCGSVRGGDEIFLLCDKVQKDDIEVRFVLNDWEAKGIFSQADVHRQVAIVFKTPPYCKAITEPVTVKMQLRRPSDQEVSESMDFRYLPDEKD
T3 sequence 2: T1 sequence

We go through 15 sequences from publication PMC3218832.

Chain of RELARELA (p65 homodimer) (Q04206 1-307): as the sequence (Q04206 1-307, chain 1 of 2) above
Chain of p50p50 homodimer (P19838 7-356): as the sequence (P19838 7-356, chain 2 of 2) above

Regarding CGATGGGCCCT, the binding signal was -0.936 z-score with RELARELA (p65 homodimer); -1.43 z-score with p50p50 homodimer; -0.601 z-score in the assay with p52p52 homodimer; -0.968 z-score in assay [1]; -0.798 z-score in assay [2]; -0.95 z-score in the assay with RELB subunit;p50 subunit. Further, the binding signal in the assay with RELB subunit;p52 subunit is -0.85 z-score; in assay [3], -1.73 z-score; in assay [4], -0.583 z-score.

For AAATACGCCCT, the binding signal was 0.0178 z-score with RELARELA (p65 homodimer); -0.886 z-score with p50p50 homodimer; -0.502 z-score with p52p52 homodimer; -0.594 z-score in [1]; -0.758 z-score in assay [2]; -1.09 z-score with RELB subunit;p50 subunit. In addition, the binding signal with RELB subunit;p52 subunit is -0.751 z-score; in assay [3], -0.684 z-score; in assay [4] it was -0.592 z-score.

In the case of GAAGACACCCC, the binding signal with RELARELA (p65 homodimer) was -0.516 z-score; in the assay with p50p50 homodimer, -0.135 z-score; with p52p52 homodimer it was -0.303 z-score; in assay [1] it was -0.324 z-score; in assay [2], -0.316 z-score; with RELB subunit;p50 subunit, -0.183 z-score. The binding signal with RELB subunit;p52 subunit was 0.105 z-score; in [3] it was -0.163 z-score; in assay [4], -0.242 z-score.

Turning to GAGTTGGCCCT, the binding signal in the assay with RELARELA (p65 homodimer) is -0.84 z-score; with p50p50 homodimer, -1.24 z-score; with p52p52 homodimer, -0.495 z-score; in assay [1], -0.546 z-score; in assay [2], -0.734 z-score; with RELB subunit;p50 subunit it was -0.243 z-score. Moreover, the binding signal in the assay with RELB subunit;p52 subunit was -0.397 z-score; in assay [3], -0.778 z-score; in [4], -0.623 z-score.

For the sequence AGATGTTCCCT, the binding signal is 0.238 z-score with RELARELA (p65 homodimer); 0.414 z-score with p50p50 homodimer; 0.229 z-score in the assay with p52p52 homodimer; 0.235 z-score in [1]; -0.0295 z-score in assay [2]; 0.0779 z-score with RELB subunit;p50 subunit. Besides, the binding signal with RELB subunit;p52 subunit was -0.091 z-score; in [3], 0.0801 z-score; in assay [4], -0.204 z-score.

In the case of GAGATTGCCCC, the binding signal in the assay with RELARELA (p65 homodimer) was determined as 0.817 z-score; with p50p50 homodimer it was 0.318 z-score; in the assay with p52p52 homodimer, 0.0909 z-score; in assay [1], 0.951 z-score; in assay [2], 0.468 z-score; with RELB subunit;p50 subunit, 0.435 z-score. Also, the values for the binding signal (with RELB subunit;p52 subunit; in assay [3]; in assay [4]) were 0.366 z-score, 1.1 z-score and 0.621 z-score, respectively.

Consider GAGGGATTCCT, for which the binding signal worked out at 0.218 z-score with RELARELA (p65 homodimer); 0.321 z-score with p50p50 homodimer; 0.87 z-score in the assay with p52p52 homodimer; 0.254 z-score in assay [1]; 0.589 z-score in [2]; 0.159 z-score with RELB subunit;p50 subunit. Also, the binding signal with RELB subunit;p52 subunit was found to be 0.491 z-score; in assay [3], 0.376 z-score; in assay [4], 0.538 z-score.

Take AAGAATCCCCC: the binding signal with RELARELA (p65 homodimer) amounted to 1.26 z-score; with p50p50 homodimer, 1.57 z-score; in the assay with p52p52 homodimer, 2.41 z-score; in assay [1], 2.44 z-score; in assay [2], 2.16 z-score; with RELB subunit;p50 subunit, 2.64 z-score. In addition, the binding signal was 2.41 z-score with RELB subunit;p52 subunit, 1.79 z-score in assay [3] and 1.99 z-score in assay [4].

Regarding AGAAGATTCCT, the binding signal with RELARELA (p65 homodimer) was 0.055 z-score; with p50p50 homodimer it was -1.1 z-score; with p52p52 homodimer, -0.567 z-score; in assay [1] it was -0.642 z-score; in assay [2] it was -0.681 z-score; in the assay with RELB subunit;p50 subunit, -0.914 z-score. Further, the binding signal was -0.843 z-score with RELB subunit;p52 subunit, -0.495 z-score in assay [3] and -0.373 z-score in assay [4].

Take CAAAGGGTCCC: the binding signal was -0.377 z-score in the assay with RELARELA (p65 homodimer); -0.186 z-score with p50p50 homodimer; -0.0557 z-score with p52p52 homodimer; -0.357 z-score in assay [1]; -0.288 z-score in [2]; 0.0439 z-score with RELB subunit;p50 subunit. The binding signal with RELB subunit;p52 subunit is -0.0611 z-score; in assay [3], -0.397 z-score; in assay [4], -0.359 z-score.

For AAATACGTCCC, the binding signal with RELARELA (p65 homodimer) worked out at 0.519 z-score; with p50p50 homodimer it was 0.264 z-score; with p52p52 homodimer, 0.547 z-score; in [1] it was 0.144 z-score; in [2], 0.183 z-score; in the assay with RELB subunit;p50 subunit, 0.285 z-score. The figures for the binding signal (in the assay with RELB subunit;p52 subunit; in assay [3]; in [4]) were 0.334 z-score, 0.368 z-score and -0.029 z-score, respectively.

Take AGGGTGGTCCC: the binding signal is -0.0899 z-score with RELARELA (p65 homodimer); 0.541 z-score in the assay with p50p50 homodimer; 0.435 z-score with p52p52 homodimer; 0.249 z-score in assay [1]; 0.357 z-score in assay [2]; 0.251 z-score in the assay with RELB subunit;p50 subunit. The binding signal came out at 0.266 z-score with RELB subunit;p52 subunit, 0.364 z-score in assay [3] and 0.427 z-score in assay [4].

In the case of AGGAGGTCCCC, the binding signal with RELARELA (p65 homodimer) came out at 0.488 z-score; with p50p50 homodimer, 0.454 z-score; with p52p52 homodimer, 0.466 z-score; in assay [1], 0.767 z-score; in [2], 0.75 z-score; with RELB subunit;p50 subunit, 0.631 z-score. For the same sequence, the binding signal was 0.644 z-score with RELB subunit;p52 subunit, 0.617 z-score in assay [3] and 0.715 z-score in assay [4].

As to CGGTGCCTCCT, the binding signal is -0.441 z-score in the assay with RELARELA (p65 homodimer); -0.702 z-score with p50p50 homodimer; -0.485 z-score in the assay with p52p52 homodimer; -0.873 z-score in assay [1]; -0.611 z-score in assay [2]; -0.763 z-score with RELB subunit;p50 subunit. Also, the binding signal in the assay with RELB subunit;p52 subunit is -0.769 z-score; in [3], -1.19 z-score; in [4] it was -0.785 z-score.

AAAAACATCCT: the binding signal was -0.23 z-score with RELARELA (p65 homodimer); -0.94 z-score in the assay with p50p50 homodimer; -0.575 z-score with p52p52 homodimer; -0.766 z-score in [1]; -0.82 z-score in assay [2]; -0.865 z-score with RELB subunit;p50 subunit. Moreover, the binding signal is -0.741 z-score with RELB subunit;p52 subunit, -1.09 z-score in [3] and -0.784 z-score in assay [4].
